# Hits are enriched below; roughly 6.5% of the tested compounds scored in any of these assays.
# HCMV antiviral: qHTS Assay for inhibitors of the human cytomegalovirus (HCMV); HFF cells, HCMV-luciferase reporter, 72 h; stronger effect = lower value; activity change, negative = inhibition, % at 57.5 µM; 4.5% of 410,000 active; AID 1259415, 2018; in the data active = activity change below about -60%; inconclusive = no clear call, values can overlap the other calls; inactive = above about -39%
#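 Cell-based, HFFs, 1000 cells/well, 16 h 37C; cpds in DMSO + HCMV-luc, MOI 1 PFU/cell; 72 h 37C; OneGlo luminescence after 5 min RT; norm. to buffer vs Salinomycin 10uM.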
# VACV mCherry inh: qHTS for Stage-Specific Inhibitors of Vaccinia Orthopoxvirus: mCherry Reporter Primary qHTS; Vaccinia virus mCherry reporter infection, fluorescence; Potency, µM (top dose mostly 36.5 µM), for inactives: at the highest dose activity change, negative = inhibition, hits mostly inhibitors; 0.63% of 310,000 active; calls by dose curve; tested in A549 cells; also: potency is read from the fitted curve at half-maximal effect; nearly all actives have a fitted effect of over 35% in size
# MARV entry inh: qHTS for inhibitors of binding or entry into cells for Marburg Virus | Marburg virus pseudotyped entry inhibition, cell reporter | Potency, µM (highest dose often 37.8 µM), without a hit: at the top dose activity change, negative = inhibition, usual class: inhibitors | 1.8% of 300,000 active; calls by dose curve; tested in HEK293 cells; also: potency is read from the fitted curve at half-maximal effect
# Vaccinia Venus: qHTS for Stage-Specific Inhibitors of Vaccinia Orthopoxvirus: Venus Reporter Primary qHTS; Potency, µM (doses to about 36.5 µM), for the others: at the top dose activity change, negative = inhibition, actives largely listed as inhibitors; 0.46% of 330,000 active; AID 720580, 2013; Vaccinia virus Venus reporter expression, fluorescence; calls by dose curve; tested in A549 cells; also: potency is read from the fitted curve at half-maximal effect; nearly all actives have a fitted effect of over 30% in size
# Lassa entry inh: qHTS for Inhibitors of binding or entry into cells for Lassa Virus. Lassa virus pseudotype entry inhibition, cell reporter. Potency, µM (top dose mostly 37.9 µM), inactives show at the top dose activity change, negative = inhibition, usual class: inhibitors. 1.2% of 300,000 active; calls by dose curve; tested in HEK293 cells; also: potency is read from the fitted curve at half-maximal effect; nearly all actives have a fitted effect of over 50% in size
# FMDV antiviral: High Throughput Screening for Foot and Mouth Disease Virus Antivirals | FMDV antiviral cell-based qHTS | Potency, µM (doses to about 57.9 µM), without a hit: top-dose activity change, negative = inhibition, hits mostly inhibitors | 1.2% of 410,000 active; calls by dose curve; tested in HEK293T cells; also: read-out not given here; potency is read from the fitted curve at half-maximal effect; nearly all actives have a fitted effect of over 45% in size
# Active calls of the source: *; i = inactive; ? = inconclusive; / = not tested or not shown; [ ] = another dose, or the depositor's remark. % is scaled to controls: 0 for no effect and ±100 for the full control effect.
SMILES,HCMV antiviral,VACV mCherry inh,MARV entry inh,Vaccinia Venus,Lassa entry inh,FMDV antiviral
CCc1ccccc1Nc1nc(N)nc(COC(=O)CCC(=O)c2ccc(F)cc2)n1,/,-12%,?,5%,10µM*,6%
COc1ccc(/C=C2\CCCC3C2=NN(C(=O)c2ccco2)C3c2ccc(OC)c(OC)c2)cc1OC (configuration not stated),43,/,?,?,?,-2%
Cc1ccc(S(=O)(=O)N(C)c2c(C)ccc(S(=O)(=O)N3CCN(C=O)CC3)c2C)cc1,-90*,-5%,-21%,-16%,3%,-4%
CCOC(=O)[C@]12Cc3cc(Cl)ccc3[C@H]1N(C1CCCCC1)C(=O)c1cc(OC)ccc12,-104*,?,/,3.5µM*,/,2.2µM*
COc1ccc(C(=O)/C=C/c2cc(OC)c(O)c(OC)c2)c(F)c1,-96*,?,?,178%,13µM*,?
c1ccc2c(SCc3cn4ccccc4n3)nncc2c1,-60*,/,1%,/,6%,59%
Cc1ccc(-n2nnnc2-c2cnn(-c3ccc(F)cc3)c2C(F)(F)F)cc1,-70*,/,?,/,15µM*,?
COc1ccc(CCNC(=S)Nc2cccc3ccccc23)cc1,-26,-12%,-17%,5%,1%,21%
COc1ccc2cc(CNCc3nonc3C)c(N3CCCC(CO)C3)nc2c1 (configuration not stated),/,-12%,/,-4%,/,13%
O=S(=O)(NCc1cccnc1)c1cccn1-c1ncc(C(F)(F)F)cc1Cl,-61*,-8%,?,-14%,-20%[46.1 µM],-25%
COc1ccc(NC(=O)COc2cccc3c2OC(C)(C)C3)cc1OC,?,/,/,/,/,22µM*
C[C@@H]1CN([C@@H](C)CO)C(=O)Cc2cc(NC(=O)Nc3ccc(C(F)(F)F)cc3)ccc2O[C@@H]1CN(C)S(=O)(=O)c1ccc(Cl)cc1,-29,?,/,11µM*,/,?
CN(C1CCCCC1)S(=O)(=O)c1ccc(F)c(C(=O)Nc2ccc(C(F)(F)F)cc2)c1,-14,-23%,/,-18%,9%[46.1 µM],?
CC1CCc2cc(F)ccc2N1C(=O)CCl (configuration not stated),/,-21%,?,-2%,-3%,14µM*
COc1ccc(C2c3c(-c4c(C)cc(C)cc4O)n[nH]c3C(=O)N2Cc2ccco2)cc1 (configuration not stated),?,-17%,?,-11%,-17%[46.1 µM],?
COc1cccc(C(=O)N(Cc2cccnc2)c2nc3c(OC)ccc(C)c3s2)c1OC,0,-26%,/,3%,?,-21%
COc1ccc(CCNC(=O)c2ccc3c(c2)NC(=O)CS3)cc1OC,0,i,-29%[46.1 µM],-10%,-10%[46.1 µM],-2%
COC(=O)NCC(c1cccnc1)N1CCN(c2ccccc2F)CC1 (configuration not stated),16,-17%,/,3%,/,-19%
COc1ccc(N2C(=O)C(CC(=O)Nc3ccc(Cl)cc3)N(Cc3ccc4c(c3)OCO4)C2=O)cc1 (configuration not stated),-2,-6%,0%[46.1 µM],-6%,?,0%
O=C(c1ccc([N+](=O)[O-])s1)N1CCCc2ccccc21,?,10µM*,?,?,?,-18%
COc1cccc(CNC(=O)C2CCCN(S(=O)(=O)N(C)c3ccc(F)cc3)C2)c1OC (configuration not stated),-71*,-12%,/,-26%,-17%[46.1 µM],22µM*
CC(=O)c1c(NCCc2ccccc2)nc(=S)n(-c2ccccc2)c1C,-101*,/,/,/,/,?
CC1CCCN(C2(O)C(=O)Nc3ccc([N+](=O)[O-])cc32)C1 (configuration not stated),-63*,/,/,/,/,-4%
COc1ccccc1CNC(=O)c1cc(Sc2cccc(Cl)c2)nc2ccccc12,-38,i,/,0%,?,17%
Cc1csc2nc(-c3ccc(NS(=O)(=O)c4cc(F)ccc4F)cc3)cn12,-22,-10%,/,-7%,15%[46.1 µM],8%
SMILES,HCMV antiviral,VACV mCherry inh,MARV entry inh,Vaccinia Venus,Lassa entry inh,FMDV antiviral
Cc1ccc(OC[C@H](O)[C@H](C)NC(C)C)c2c1CCC2,14,-16%,16µM*,-27%,/,-28%
Fc1ccccc1N1CCN(c2c3c(nc4nncn24)CCC3)CC1,-18,-11%,8%[46.1 µM],-8%,-1%[46.1 µM],?
CN(C)c1nc(NCc2ccccc2)nc(SCC(=O)Nc2ccccc2)n1,?,-15%,?,-5%,-23%,/
COc1ccccc1C1CN(CCNC(=O)[C@@H]2CSC(=O)N2)Cc2ccccc2O1 (some centres not stated),/,-8%,/,-7%,/,58%
CC(C)=CC1C(C(=O)OC(C#N)c2cccc(Oc3ccccc3)c2)C1(C)C (configuration not stated),11,/,/,/,/,/
CN1CCN(c2ccc(Nc3ccnc4cc(Cl)ccc34)cc2)CC1,-83*,?,?,?,2.5µM*,-15%
Cc1ccc([C@H]2C[C@H](O)[C@@H](n3cc(-c4ccc(F)cc4)nn3)CN2Cc2cccs2)cc1,-39,?,/,?,?,-14%
CC(C)Nc1nc(Cl)nc(N(C#N)CN2C(=O)c3ccccc3C2=O)n1,?,?,2.5µM*,?,?,?
COc1cccc(NC(=O)C(=O)NCCc2csc(-c3ccc(C(F)(F)F)cc3)n2)c1,39,-12%,/,-12%,1%[46.1 µM],0%
CCOC(=O)C1=C(c2ccccc2)NC(SCC(=O)Nc2ccccc2C)=C(C#N)C1c1ccco1 (configuration not stated),-31,/,23µM*,/,?,-27%
Cc1ccc(NC(=O)Cn2c(=O)n(Cc3ccco3)c(=O)c3sc4ccccc4c32)c(C)c1,-2,-6%,-5%[46.1 µM],-20%,5%[46.1 µM],-3%
CO/N=C/NC(=O)NOCc1c(Cl)cccc1Cl,-104*,/,-5%,-19%,19%,0%
N#Cc1c(NC(=O)CSc2nc(N)cc(=O)[nH]2)sc2c1CCCC2,-21,-15%,10µM*,-28%,?,?
O=C(CC(NC(=O)c1ccccc1)c1ccccc1)OCc1nc(-c2cccc(Cl)c2)no1 (configuration not stated),/,-18%,/,-6%,/,/
O=C(NCCc1csc(-c2ccccc2)n1)c1c(F)cccc1Cl,-70*,-10%,6%[46.1 µM],-5%,?,13%
CN(C(=O)CSc1cc(C(=O)c2nccn2C)c2ccccc2n1)c1ccccc1,-99*,-15%,?,-6%,2%,10%

# High-throughput results from PubChem.
